# Source: PubChem BioAssay
# The source made the active and inactive calls. Unless noted, how the calls were made is not given here.
# Experiments:
# [1] = compound effects on lung adenocarcinoma cell viability – A549, calcein-AM fluorescence, 48 h, basal, profiling panel (AID 1162); details: higher = more signal; further: test concentration not given here
# [2] = compound effects on differentiated 3T3-L1 adipocyte viability – cell-based, 3T3-L1 adipocytes, calcein-AM fluorescence, 48 h, basal, profiling panel (AID 1163); details: 3T3-L1 adipocytes viability, higher = more signal; further: test concentration not given here
# [3] = compound effects on hepatocellular carcinoma cell viability – HepG2, calcein-AM fluorescence, 48 h, basal, profiling panel (AID 1164); details: higher = more signal; further: test concentration not given here
# [4] = compound effects on multiple myeloma cell viability – MM1S, calcein-AM fluorescence, 48 h, basal, profiling panel (AID 1165); details: higher = more signal;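 further: viability of MM1S multiple myeloma cells under basal unstimulated conditions; test concentration not given here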
# [5] = calcein-AM signal in unstimulated myeloma cells – cell-based, calcein-AM fluorescence, 48 h, PK04 Diversity Set, profiling panel (AID 1166); details: RPMI8226 myeloma viability, higher = more signal;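 further: cells grown under basal conditions without added stimulus; test concentration not given here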
# [6] = JC-1 mitochondrial signal, unstimulated HepG2 cells – cell-based, JC-1 fluorescence, 24 h, 100 nL compound, profiling panel (AID 1167); details: HepG2 mitochondrial potential, higher = more signal; further: test concentration not given here
# [7] = JC-1 mitochondrial signal, unstimulated adipocytes – cell-based, JC-1 fluorescence, 3T3-L1 adipocytes, 24 h, 100 nL compound, profiling panel (AID 1168); details: JC-1 mitochondrial fluorescence, higher = more signal, called active from +8 up or from −8 down; further: test concentration not given here
# [8] = JC-1 mitochondrial signal, unstimulated myeloma cells – cell-based, JC-1 fluorescence, RPMI8226, 24 h, 100 nL compound, profiling panel (AID 1169); details: JC-1 mitochondrial potential fluorescence, higher = more signal; further: test concentration not given here
# [9] = JC-1 mitochondrial signal, unstimulated MM1S myeloma – cell-based, JC-1 fluorescence, 24 h, 100 nL compound, profiling panel (AID 1170); details: MM1S mitochondrial potential, higher = more signal; further: test concentration not given here
# [10] = resazurin metabolic signal in A549 cells – cell-based, resazurin fluorescence, 24 h, PK04 Diversity Set, profiling panel (AID 1171); details: A549 viability, higher = more signal, called active from +8 up or from −8 down; further: test concentration not given here
# [11] = resazurin metabolic signal in HepG2 cells – cell-based, resazurin fluorescence, 24 h, PK04 Diversity Set, profiling panel (AID 1172); details: HepG2 viability, higher = more signal; further: test concentration not given here
# [12] = budding yeast growth changes without added modifier – OD600, strain BY4716, 24 h, basal condition, primary screen (AID 1173); details: S. cerevisiae BY4716 growth, OD600, 24 h; higher = more signal, called active from +8 up or from −8 down
# [13] = viability profiling in MM1S myeloma cells – cell-based, resazurin fluorescence, basal, 24 h, PK04 Diversity Set, profiling panel (AID 1174); details: higher = more signal, called active from +8 up or from −8 down; further: test concentration not given here
# [14] = biological target: Dihydroorotate dehydrogenase (quinone), mitochondrial (Plasmodium falciparum (isolate 3D7)) (UniProt Q08210); test: inhibition of P. falciparum DHODH – biochemical, C-terminal His tag, absorbance 600 nm, primary screen (AID 1175); details: PfDHODH enzyme, DCIP absorbance 600 nm; higher = more signal, called active from +8 up or from −8 down;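 further: recombinant parasite enzyme with a five histidine tag at its C terminus; test concentration not given here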
# Dihydroorotate dehydrogenase (quinone), mitochondrial (Plasmodium falciparum (isolate 3D7)), sequence (Q08210 whole entry, looked up): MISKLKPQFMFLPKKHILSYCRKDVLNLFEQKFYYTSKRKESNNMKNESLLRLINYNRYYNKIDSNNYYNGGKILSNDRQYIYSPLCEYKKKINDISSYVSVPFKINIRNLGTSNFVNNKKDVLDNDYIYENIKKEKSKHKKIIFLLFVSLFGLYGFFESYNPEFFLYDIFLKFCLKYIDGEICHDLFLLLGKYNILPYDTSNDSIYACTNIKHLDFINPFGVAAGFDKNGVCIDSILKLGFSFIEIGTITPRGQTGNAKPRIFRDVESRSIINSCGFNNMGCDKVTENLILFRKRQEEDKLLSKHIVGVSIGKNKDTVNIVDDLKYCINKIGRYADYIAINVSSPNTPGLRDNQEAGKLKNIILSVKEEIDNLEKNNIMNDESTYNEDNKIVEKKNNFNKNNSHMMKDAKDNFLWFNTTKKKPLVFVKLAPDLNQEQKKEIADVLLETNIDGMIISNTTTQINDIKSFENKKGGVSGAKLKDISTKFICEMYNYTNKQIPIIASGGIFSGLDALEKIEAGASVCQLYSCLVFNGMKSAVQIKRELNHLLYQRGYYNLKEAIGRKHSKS
# [15] = inhibition of PAO1 biofilm formation – strain PAO1, LB-PBS medium, absorbance 600 nm, primary screen (AID 1176); further: test concentration not given here; details: P. aeruginosa PAO1 growth/biofilm, A600, 12 h; higher = more signal
# [16] = growth modulation of vineyard yeast isolate – strain RM11-1a, OD600, basal, 24 h, primary screen (AID 1177);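 further: cultures grown under basal conditions with no added stressor; test concentration not given here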; details: S. cerevisiae RM11-1a growth, OD600, 24 h; higher = more signal, called active from +8 up or from −8 down
# [17] = growth of efflux-deficient E. coli DRC39 – strain DRC39, OD650, 24 h, E. coli filamentation inducers, primary screen (AID 1178);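 further: growth measured as culture turbidity by optical density at 650 nm; test concentration not given here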; details: E. coli DRC39 acrAB, higher = more signal, called active from +8 up or from −8 down
# [18] = growth of efflux-deficient E. coli DRC39 – strain DRC39, OD650, 48 h, E. coli filamentation inducers, primary screen (AID 1179);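 further: screen aims at cell division blockers that make cells filament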; details: E. coli DRC39 delta-acrAB growth, higher = more signal, called active from +8 up or from −8 down
# [19] = viability profiling in RPMI8226 myeloma cells – cell-based, resazurin fluorescence, basal, 24 h, PK04 Diversity Set, profiling panel (AID 1180); details: higher = more signal;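 further: RPMI8826 multiple myeloma cell line at 5000 cells per well; test concentration not given here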
# [20] = biological target: E3 ubiquitin-protein ligase XIAP (Homo sapiens) (UniProt P98170); test: small molecules binding XIAP protein – biophysical, small-molecule microarray, fluorescence 635 nm, primary screen (AID 1181); details: higher = more signal;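 further: score merges 667 nm emission and signal to noise over triplicate slides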
# E3 ubiquitin-protein ligase XIAP (Homo sapiens), sequence (P98170 whole entry, looked up): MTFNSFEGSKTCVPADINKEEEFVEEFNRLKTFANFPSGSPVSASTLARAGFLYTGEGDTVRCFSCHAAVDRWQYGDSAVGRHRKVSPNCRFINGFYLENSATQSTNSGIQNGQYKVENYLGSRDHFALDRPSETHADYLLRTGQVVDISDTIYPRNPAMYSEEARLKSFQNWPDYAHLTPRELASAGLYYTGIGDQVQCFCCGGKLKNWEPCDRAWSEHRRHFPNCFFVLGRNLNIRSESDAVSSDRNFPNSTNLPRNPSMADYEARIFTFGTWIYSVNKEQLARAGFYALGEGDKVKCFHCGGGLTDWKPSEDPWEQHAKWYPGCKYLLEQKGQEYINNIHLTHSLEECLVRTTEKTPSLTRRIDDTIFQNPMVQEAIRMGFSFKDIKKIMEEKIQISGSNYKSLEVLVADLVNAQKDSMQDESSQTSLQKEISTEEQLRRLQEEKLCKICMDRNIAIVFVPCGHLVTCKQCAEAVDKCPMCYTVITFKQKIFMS
smiles,measurement,setting,value
CC(CO)N1C(=O)[C@@H]2[C@H]3C(=O)OCC=C[C@H]3OC23C=CCN(Cc2ccccc2)C(=O)[C@@H]13 (stereo not given in full),z-score,[1],-0.0849
same,z-score,[2],0.847
same,z-score,[3],-1.35
same,z-score,[4],1.17
same,z-score,[5],0.0239
same,z-score,[6],-0.378
same,z-score,[7],0.508 (inactive)
same,z-score,[8],-0.0286
same,z-score,[9],0.491
same,z-score,[10],0.881 (inactive)
same,z-score,[11],1.44
same,z-score,[12],-0.319 (inactive)
same,z-score,[13],1.01 (inactive)
same,composite z-score,[14],-1.07 (inactive)
same,z-score,[15],0.745 (inactive)
same,z-score,[16],-1.21 (inactive)
same,z-score,[17],0.518 (inactive)
same,z-score,[18],0.075 (inactive)
same,z-score,[19],1.28
same,composite z-score,[20],0.184
CC(=O)NCCCC[C@@H]1NC(=O)[C@@H]2C[C@H](C(=O)NCCCC[N+](C)(C)C)[C@H](c3ccc(O)cc3)N2C1=O,z-score,[1],-0.431
same,z-score,[2],0.994
same,z-score,[3],-1.29
same,z-score,[4],-0.606
same,z-score,[5],0.274
same,z-score,[6],-1.42
same,z-score,[7],-0.152 (inactive)
same,z-score,[8],-0.547
same,z-score,[9],-0.0697
same,z-score,[10],-1.04 (inactive)
same,z-score,[11],-0.294
same,z-score,[12],-0.0108 (inactive)
same,z-score,[13],-1.23 (inactive)
same,composite z-score,[14],-30.7 (active)
same,z-score,[15],2.35 (inactive)
same,z-score,[16],0.55 (inactive)
same,z-score,[17],-0.0376 (inactive)
same,z-score,[18],-1.1 (inactive)
same,z-score,[19],-1.2
same,composite z-score,[20],-0.168
CCCC[C@@H]1C[C@H]1[C@@H](NC(=O)c1ccccc1)c1ccc(C(F)(F)F)cc1,z-score,[1],-1.46
same,z-score,[2],-0.999
same,z-score,[3],-0.959
same,z-score,[4],0.256
same,z-score,[5],-0.372
same,z-score,[6],0.494
same,z-score,[7],-0.259 (inactive)
same,z-score,[8],0.677
same,z-score,[9],-1.24
same,z-score,[10],-0.0143 (inactive)
same,z-score,[11],1.09
same,z-score,[12],0.628 (inactive)
same,z-score,[13],0.142 (inactive)
same,composite z-score,[14],0.573 (inactive)
same,z-score,[15],0.479 (inactive)
same,z-score,[16],0.176 (inactive)
same,z-score,[17],0.1 (inactive)
same,z-score,[18],0.155 (inactive)
same,z-score,[19],0.329
same,composite z-score,[20],-0.369
[N-]=[N+]=NCc1ccccc1[C@H]1OC(c2ccc(OCCCO)cc2)=N[C@@]1(CCS(=O)(=O)c1ccccc1)C(=O)NCC(O)CO (stereo not given in full),z-score,[1],-0.257
same,z-score,[2],0.538
same,z-score,[3],0.0325
same,z-score,[4],-0.381
same,z-score,[5],0.429
same,z-score,[6],-1.57
same,z-score,[7],0.466 (inactive)
same,z-score,[8],-0.221
same,z-score,[9],-1.78
same,z-score,[10],-0.317 (inactive)
same,z-score,[11],0.044
same,z-score,[12],0.323 (inactive)
same,z-score,[13],-0.315 (inactive)
same,composite z-score,[14],1.09 (inactive)
same,z-score,[15],1.76 (inactive)
same,z-score,[16],1.64 (inactive)
same,z-score,[17],0.852 (inactive)
same,z-score,[18],-0.679 (inactive)
same,z-score,[19],0.0345
same,composite z-score,[20],-0.0553
CC(C)N1C(=O)c2ccccc2[C@@H](C(=O)NC2CC2)[C@@H]1c1ccc(CO)cc1,z-score,[1],0.798
same,z-score,[2],0.774
same,z-score,[3],0.476
same,z-score,[4],-0.0123
same,z-score,[5],0.282
same,z-score,[6],0.507
same,z-score,[7],0.319 (inactive)
same,z-score,[8],0.108
same,z-score,[9],0.0665
same,z-score,[10],0.743 (inactive)
same,z-score,[11],-0.146
same,z-score,[12],0.164 (inactive)
same,z-score,[13],0.224 (inactive)
same,composite z-score,[14],-0.54 (inactive)
same,z-score,[15],0.277 (inactive)
same,z-score,[16],-0.716 (inactive)
same,z-score,[17],0.0426 (inactive)
same,z-score,[18],-0.452 (inactive)
same,z-score,[19],0.417
same,composite z-score,[20],0.163
O=C1C[C@@](C(=O)NCCN2CCOCC2)(c2ccc([N+](=O)[O-])cc2)[C@@H](c2ccc(CO)cc2I)N1C1CCCCC1,z-score,[1],0.465
same,z-score,[2],0.267
same,z-score,[3],-0.696
same,z-score,[4],-1.55
same,z-score,[5],-0.764
same,z-score,[6],2.87
same,z-score,[7],0.264 (inactive)
same,z-score,[8],-0.444
same,z-score,[9],0.267
same,z-score,[10],2.01 (inactive)
same,z-score,[11],0.95
same,z-score,[12],-2.72 (inactive)
same,z-score,[13],1.11 (inactive)
same,composite z-score,[14],0.362 (inactive)
same,z-score,[15],-0.261 (inactive)
same,z-score,[16],-1.19 (inactive)
same,z-score,[17],0.497 (inactive)
same,z-score,[18],0.356 (inactive)
same,z-score,[19],0.891
same,composite z-score,[20],0.0223
O=C1OCC=C[C@H]2OC34C=CCN(Cn5nnc6ccccc65)C(=O)[C@H]3N(CCCO)C(=O)[C@@H]4[C@@H]12 (stereo not given in full),z-score,[1],-0.267
same,z-score,[2],0.832
same,z-score,[3],-0.64
same,z-score,[4],0.266
same,z-score,[5],0.0897
same,z-score,[6],-0.541
same,z-score,[7],0.904 (inactive)
same,z-score,[8],-0.252
same,z-score,[9],-1.33
same,z-score,[10],-0.813 (inactive)
same,z-score,[11],-0.281
same,z-score,[12],-0.68 (inactive)
same,z-score,[13],-0.319 (inactive)
same,composite z-score,[14],-2.85 (inactive)
same,z-score,[15],-0.0684 (inactive)
same,z-score,[16],-0.0325 (inactive)
same,z-score,[17],-1.4 (inactive)
same,z-score,[18],-1.1 (inactive)
same,z-score,[19],-0.509
same,composite z-score,[20],-0.105
COCCOC(=O)N1C(=O)[C@@]2(c3cc(C#CC4=CCCCC4)ccc31)[C@H](c1ccc(OCCO)cc1)N1[C@H](c3ccccc3)[C@H](c3ccccc3)OC(=O)[C@H]1[C@@H]2C(=O)N1CCN(c2ncccn2)CC1,z-score,[1],-0.471
same,z-score,[2],1.18
same,z-score,[3],0.47
same,z-score,[4],-0.759
same,z-score,[5],-0.774
same,z-score,[6],0.955
same,z-score,[7],1.46 (inactive)
same,z-score,[8],-0.333
same,z-score,[9],-1.01
same,z-score,[10],0.468 (inactive)
same,z-score,[11],0.205
same,z-score,[12],1.7 (inactive)
same,z-score,[13],0.0789 (inactive)
same,composite z-score,[14],-1.42 (inactive)
same,z-score,[15],2.28 (inactive)
same,z-score,[16],1.78 (inactive)
same,z-score,[17],-0.294 (inactive)
same,z-score,[18],0.0375 (inactive)
same,z-score,[19],0.621
same,composite z-score,[20],0.0219
O=C1OCC=C[C@H]2OC34C=CCN(Cc5ccccc5)C(=O)[C@H]3N(CCCCCCO)C(=O)[C@@H]4[C@@H]12 (stereo not given in full),z-score,[1],0.131
same,z-score,[2],0.98
same,z-score,[3],-0.246
same,z-score,[4],1.62
same,z-score,[5],0.659
same,z-score,[6],-0.1
same,z-score,[7],-0.173 (inactive)
same,z-score,[8],-0.822
same,z-score,[9],-0.566
same,z-score,[10],0.776 (inactive)
same,z-score,[11],1.07
same,z-score,[12],-0.296 (inactive)
same,z-score,[13],1.59 (inactive)
same,composite z-score,[14],-1.65 (inactive)
same,z-score,[15],0.0683 (inactive)
same,z-score,[16],-0.739 (inactive)
same,z-score,[17],0.693 (inactive)
same,z-score,[18],0.415 (inactive)
same,z-score,[19],0.517
same,composite z-score,[20],0.052
